Holding throughout (assay type): functional
Assay [1] concerns Plasmodium falciparum. As to the kind of experiment: GSK_TCMDC: Inhibition of Plasmodium falciparum 3D7 in whole red blood cells, using parasite LDH activity as an index of growth. Test compounds present at 2uM.
Assay [2] has as its system Plasmodium falciparum. As to the kind of experiment: GSK_TCMDC: Inhibition of Plasmodium falciparum Dd2 in whole red blood cells, using parasite LDH activity as an index of growth. Test compounds present at 2uM.
The test system of a further assay is HepG2. As to the kind of experiment: GSK_TCMDC: Percent inhibition of human HepG2 cell line. Test compounds present at 10uM.

As usually defined, the Inhibition is how much of the control response was suppressed. For the compound `CN(C)c1ccc(-c2csc(C(=O)NCC3CCN(CC4CCCCC4)C3)c2)cc1.O=C(O)C(F)(F)F` (stereo not drawn), the Inhibition is 86% in the assay on Plasmodium falciparum [1], 28% in the assay with Plasmodium falciparum [2] and 35% with HepG2.
With `N#Cc1ccc(N[C@@H](CC2CCCCC2)C(=O)NCc2cc(F)c(F)cc2F)c2ccccc12.O=C(O)C(F)(F)F`, the results for the Inhibition in the assay on Plasmodium falciparum [1], with Plasmodium falciparum [2] and with HepG2 were 94%, 39% and 12%, respectively.
As for `O=C(NC1CCC1)C1CCN(C(c2ccc(Cl)cc2)c2ccc(Cl)cc2)CC1`, the values for the Inhibition in the assay with Plasmodium falciparum [1], with Plasmodium falciparum [2] and in the assay with HepG2 were 95%, 70% and 6%, respectively.
The corresponding values for `Clc1ccc(OCc2ccccc2)c(-c2nc(-c3nc4ncc(Br)cc4[nH]3)cs2)c1` are 100%, 77% and 0%.
On the same counts, the results for `CN1CCC(Oc2cc(CN3CC[C@H](NC(=O)c4ccc(Cl)c(Cl)c4)C3)ccc2I)C1.O=C(O)C(F)(F)F` (stereo partly drawn) are 97%, 24% and 68%.
On the same counts, the results for `CC(C)NCc1ccc(-c2ccc(-c3nc4cc(C(F)(F)F)ccc4[nH]3)s2)cc1.O=C(O)C(F)(F)F` are 100%, 94% and 30%.
As to `Br.CC1(C)NC(N)=NC(=N)N1OCCSc1ccccc1`, the results for the Inhibition in the assay on Plasmodium falciparum [1], with Plasmodium falciparum [2] and with HepG2 were 95%, 95% and 68%, respectively.
With `CCn1cc(-c2nc(-c3cc(OC)cc(OC)c3)no2)c(=O)c2ccccc21`, the values for the Inhibition in the assay on Plasmodium falciparum [1], in the assay with Plasmodium falciparum [2] and with HepG2 were 89%, 77% and 0%, respectively.
For the compound `CC(C)(C)c1ccc2[nH]c(-c3ccc(C(=O)NC4CCN(Cc5ccccc5)CC4)s3)nc2c1`, the Inhibition with Plasmodium falciparum [1] was determined as 91%; in the assay on Plasmodium falciparum [2], 42%; in the assay with HepG2, 24%.
With `Cl.OCCNc1nc(Nc2ccccc2)nc2ccccc12`, the values for the Inhibition in the assay with Plasmodium falciparum [1], in the assay on Plasmodium falciparum [2] and in the assay with HepG2 were 93%, 61% and 5%, respectively.
As to `CCc1cc([C@H]2O[C@@H](n3cnc4c(NCC(c5ccccc5)c5ccccc5)nc(NCCNc5ccccn5)nc43)[C@H](O)[C@@H]2O)on1.O=CO`, the results for the Inhibition with Plasmodium falciparum [1], in the assay with Plasmodium falciparum [2] and with HepG2 were 94%, 32% and 14%, respectively.

Values taken from ChEMBL document CHEMBL1157539, “Thousands of chemical starting points for antimalarial lead identification” (Nature, 2010).
